Measured values as given in PubChem BioAssay AID1159580 (chemical genetic matrix, 2015).
Where “and” joins values, the source holds several entries; their conditions need not be identical. Equal values may be shown once. The whole screen tested about 5,500 compounds, of which about 2,000 (36%) were called active. Inconclusive results (about 18%) are left out. This is one part of the list. Values without a mark were called inactive. Cut-off read from the data, not from the text of the source: active = normalized growth mostly below about 0.91 (no sharp cut-off); inconclusive = no clear call, values can overlap the other calls; inactive = mostly above about 0.92.

Experiment: chemical genetic growth profiling, strain panel (AID 1159580);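 note: tested at 20 µM; growth read once vehicle control cultures reached saturation at 30 °C; 1 = growth at the plate median or of vehicle wells; lower values mean less growth of the strain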
Conditions: S. cerevisiae deletion strains, growth OD

Cc1cccc(N(C)C(=S)Oc2ccc3ccccc3c2)c1
normalized growth (locus YAL013W, strain DEP1, hits give low values): 0.968 | normalized growth (locus YAL021C, strain ccr4, hits give low values): 0.952 | normalized growth (locus YAL026C, strain drs2, hits give low values): 0.995 | normalized growth (locus YAL030W, strain snc1, hits give low values): 0.996 | normalized growth (locus YBL061C, strain skt5, hits give low values): 0.994 | normalized growth (locus YBR009C, strain hhf1, hits give low values): 1.02 | normalized growth (locus YBR021W, strain FUR4, hits give low values): 0.964 | normalized growth (locus YBR023C, strain chs3, hits give low values): 0.981 | normalized growth (locus YBR171W, strain sec66, hits give low values): 0.985 | normalized growth (locus YBR229C, strain ROT2, hits give low values): 0.943 | normalized growth (locus YBR231C, strain swc5, hits give low values): 0.973 | normalized growth (locus YBR279W, strain paf1, hits give low values): 1.01 | normalized growth (locus YCL011C, strain gbp2, hits give low values): 1 | normalized growth (locus YCL016C, strain dcc1, hits give low values): 0.986 | normalized growth (locus YCL029C, strain bik1, hits give low values): 0.967 | normalized growth (locus YCL069W, strain vba3, hits give low values): 0.989 | normalized growth (locus YCR088W, strain abp1, hits give low values): 0.995 | normalized growth (locus YDL005C, strain med2, hits give low values): 0.998 | normalized growth (locus YDL035C, strain GPR1, hits give low values): 0.979 | normalized growth (locus YDL040C, strain nat1, hits give low values): 1.01 | normalized growth (locus YDL074C, strain BRE1, hits give low values): 0.948 | normalized growth (locus YDL101C, strain DUN1, hits give low values): 0.979 | normalized growth (locus YDL134C, strain PPH21, hits give low values): 0.992 | normalized growth (locus YDL185W, strain tfp1, hits give low values): 0.915 | normalized growth (locus YDL192W, strain arf1, hits give low values): 0.976 | normalized growth (locus YDR001C, strain nth1, hits give low values): 0.99 | normalized growth (locus YDR069C, strain doa4, hits give low values): 0.985 | normalized growth (locus YDR101C, strain arx1, hits give low values): 0.978 | normalized growth (locus YDR137W, strain rgp1, hits give low values): 1.33 [resistant] (active) | normalized growth (locus YDR150W, strain NUM1, hits give low values): 0.971 | normalized growth (locus YDR159W, strain sac3, hits give low values): 0.935 | normalized growth (locus YDR162C, strain NBP2, hits give low values): 1.01 | normalized growth (locus YDR195W, strain ref2): 0.967 | normalized growth (locus YDR297W, strain sur2, hits give low values): 0.984 | normalized growth (locus YDR318W, strain mcm21, hits give low values): 0.982 | normalized growth (locus YDR334W, strain swr1, hits give low values): 1.04 | normalized growth (locus YDR335W, strain msn5, hits give low values): 1.01 | normalized growth (locus YDR388W, hits give low values): 0.99 | normalized growth (locus YDR392W, strain spt3, hits give low values): 0.894 | normalized growth (locus YDR502C, strain sam2, hits give low values): 0.983 | normalized growth (locus YEL003W, strain gim4, hits give low values): 1 | normalized growth (locus YEL037C, strain rad23, hits give low values): 0.99 | normalized growth (locus YEL061C, strain CIN8 (second series), hits give low values): 0.989 | normalized growth (locus YEL061C, strain CIN8, hits give low values): 0.987 | normalized growth (locus YER015W, strain faa2, hits give low values): 0.991 | normalized growth (locus YER016W, strain bim1, hits give low values): 0.993 | normalized growth (locus YER110C, hits give low values): 0.983 | normalized growth (locus YER111C, strain swi4, hits give low values): 1.01 | normalized growth (locus YER155C, strain BEM2 (second series), hits give low values): 1.02 | normalized growth (locus YER155C, strain BEM2, hits give low values): 0.979 | normalized growth (locus YER167W, strain BCK2, hits give low values): 0.976 | normalized growth (locus YFR010W, strain ubp6, hits give low values): 1.01 | normalized growth (locus YGL078C, strain dbp3, hits give low values): 0.98 | normalized growth (locus YGL086W, strain mad1, hits give low values): 0.962 | normalized growth (locus YGL167C, strain pmr1, hits give low values): 0.984 | normalized growth (locus YGL173C, strain kem1, hits give low values): 0.985 | normalized growth (locus YGL227W, strain vid30, hits give low values): 1.02 | normalized growth (locus YGL240W, strain doc1, hits give low values): 0.951 | normalized growth (locus YGL248W, strain PDE1, hits give low values): 0.974 | normalized growth (locus YGL253W, strain hxk2, hits give low values): 0.986 | normalized growth (locus YGR078C, strain PAC10, hits give low values): 0.979 | normalized growth (locus YGR135W, strain pre9, hits give low values): 0.997 | normalized growth (locus YGR252W, strain gcn5, hits give low values): 1.02 | normalized growth (locus YHR013C, strain ard1, hits give low values): 1 | normalized growth (locus YHR027C, strain rpn1, hits give low values): 0.989 | normalized growth (locus YHR030C, strain SLT2, hits give low values): 0.986 and 0.935 | normalized growth (locus YHR079C, strain IRE1 (second series), hits give low values): 0.984 | normalized growth (locus YHR079C, strain IRE1, hits give low values): 0.941 | normalized growth (locus YHR094C, strain hxt1, hits give low values): 0.981 | normalized growth (locus YHR129C, strain ARP1, hits give low values): 0.969 | normalized growth (locus YHR142W, strain chs7, hits give low values): 1 | normalized growth (locus YHR200W, strain rpn10, hits give low values): 0.961 | normalized growth (locus YIL066C, strain RNR3, hits give low values): 0.958 | normalized growth (locus YIL073C, strain SPO22, hits give low values): 0.964 | normalized growth (locus YIL125W, strain kgd1, hits give low values): 0.981 | normalized growth (locus YIR030C, strain dcg1, hits give low values): 0.966 | normalized growth (locus YJL092W, strain hpr5, hits give low values): 0.99 | normalized growth (locus YJL095W, strain BCK1 (second series), hits give low values): 0.993 | normalized growth (locus YJL095W, strain BCK1, hits give low values): 0.993 and 0.928 | normalized growth (locus YJL115W, strain asf1, hits give low values): 1 | normalized growth (locus YJL129C, strain trk1, hits give low values): 0.922 | normalized growth (locus YJL134W, strain LCB3, hits give low values): 0.989 | normalized growth (locus YJL154C, strain vps35, hits give low values): 0.998 | normalized growth (locus YJL164C, strain tpk1, hits give low values): 0.997 | normalized growth (locus YJL166W, strain qcr8, hits give low values): 0.99 | normalized growth (locus YJL168C, strain set2, hits give low values): 0.984 | normalized growth (locus YJL187C, strain SWE1 (second series), hits give low values): 0.974 | normalized growth (locus YJR043C, strain POL32, hits give low values): 0.997 | normalized growth (locus YJR066W, strain TOR1, hits give low values): 0.878
